Assay outcomes as filed in PubChem BioAssay.
Most compounds without a hit are left out; they make up all but 3.7% or so of the library.
Anthrax LF inh2 – inhibitors of Bacillus anthracis lethal factor protease; inhibition, % at 10 µM; P15917; multiplex microsphere protease cleavage assay, LF; AID 588501; actives 0.12% (n = 360,000); also: plate controls were buffer without enzyme for full effect and enzyme alone for no effect
BoNT F protease – inhibitors of Botulinum neurotoxin F light chain protease; Multiplex microsphere protease cleavage assay, flow cytometry; inhibition, % at 10 µM; actives 0.22% (n = 360,000); AID 588497; in the data active = inhibition above about 35%, passing the limit was not always enough; inconclusive = no clear call, values can overlap the other calls; also: plate controls were buffer without enzyme for full effect and enzyme alone for no effect
MazF activator – MazEF (E. coli) toxin RNase activation | P0AE70 | FAM/BHQ RNA-DNA oligo cleavage fluorescence, 5 h | activation, % at 20 µM | actives 0.32% (n = 350,000); in the data active = activation above about 50%
Target sequence (P0AE70 whole entry, looked up): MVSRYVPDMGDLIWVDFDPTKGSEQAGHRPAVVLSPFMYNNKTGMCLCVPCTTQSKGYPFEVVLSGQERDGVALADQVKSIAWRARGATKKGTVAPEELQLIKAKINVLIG
Autofluor counter – compound fluorescence in toxin protease inhibitor counterscreen | compound autofluorescence counterscreen, microsphere flow cytometry; active compounds read high | fluorescence intensity (test concentration not listed) | actives 3.1% (n = 360,000); in the data active = fluorescence intensity above about 16000; inconclusive = no clear call, values can overlap the other calls
BoNT A protease – blocks Botulinum neurotoxin A light chain protease; multiplex microsphere protease substrate cleavage, flow cytometry; inhibition, % at 10 µM; actives 0.17% (n = 360,000); AID 588499; also: plate controls were buffer without enzyme for full effect and enzyme alone for no effect
An asterisk follows results filed as active; ? = inconclusive; . = no result given. Rule as the data show it, unless noted: active = inhibition above about 30%; inconclusive = no clear call, values can overlap the other calls; inactive = below that.

SMILES	Anthrax LF inh2	BoNT F protease	MazF activator	Autofluor counter	BoNT A protease
CCOC(=O)C(Cc1c(F)cccc1F)(NC(C)=O)C(=O)OCC	-5	1	5	21936*	0
CCOC(=O)C1=C(C)OC(N)=C(C#N)C1c1ccc(OC)c(C)c1OC (stereo not drawn)	1	-2	-2	20362*	?
CC(=O)c1c(O)cc2c3c1OC(C)(C)C1CCC(C)(CC31)O2 (stereo not drawn)	-13	-4	-1	2954	-1
Cc1ccc(N(C(=O)Cn2nnc(-c3cccs3)n2)C(C(=O)NC2CCCC2)c2ccncc2)cc1 (stereo not drawn)	-1	-3	-11	22784*	-2
Cn1cc(Cc2ccc(C(=O)N3CCN(Cc4ccccc4)CC3)cn2)c2ccccc21	-8	-1	.	3418	1
C=CCn1c(N)c(C(=O)N2CCOCC2)sc1=S	-2	5	-9	19777*	?
COc1ccc(OC)c(NC(=O)CNC(=O)c2cccs2)c1	-5	1	7	21327*	?
Cc1nc(N2CCOCC2)[nH]c(=O)c1CCC(C)C	-1	3	-15	16493*	0
Cc1cccc(CC(=O)NCCn2c(C)cc3ccccc32)c1	-20	-58	5	1493	89*
Cc1cc(C)c(NC(=O)CSc2nnc(Cc3cccn3C)n2-c2ccc(F)cc2)c(C)c1	-2	-7	0	25100*	-3
O=C1CC(c2ccccc2)CC(O)=C1C=NC1CCCCCC1 (stereo not drawn)	-2	3	5	10019	1
COCCCNC(=O)C1CCN(c2ncccn2)CC1	-7	-1	2	8467	0
CNC(=O)OC1CC2CC1[C@H]1CCCCN1C2=O (stereo partly drawn)	8	2	.	5895	0
Cc1cc(C(=O)COC(=O)C2=NNC(=O)CC2)c(C)n1-c1ccccc1	-9	2	-1	19448*	1
CCN(CC)C(=O)C1=C(C)N(Cc2ccc(C(C)(C)C)cc2)C(=O)C(CC(=O)NCC2CCCCC2)C1 (stereo not drawn)	-2	-1	-5	3571	0
COCCNC(=O)Nc1ccc2nc(-c3cccs3)c(-c3cccs3)nc2c1	57*	42*	2	4576	132*
Cc1nn2c(-c3ccc(S(=O)(=O)N4CCN(C)CC4)o3)nnc2c2ccccc12	2	-5	9	5610	-1
CN1CCN(c2ccccc2NC(=O)Cc2ccc(Cl)cc2)CC1	1	2	-15	21557*	5
COc1ccc(/C=C2/SC(=O)N(CC(=O)NCCC(C)C)C2=O)cc1OC	2	1	7	4196	-1
CCCCCn1nc(C(=O)N(CC)c2c(N)n(CCCC)c(=O)[nH]c2=O)c2ccccc2c1=O	3	-7	0	3891	0
CCCCCCn1c(=O)[nH]c2nc3cc(N)ccc3nc2c1=O	.	.	364*	.	.
COC(=O)C1=C(C)N(C)C(C)=C(C(=O)OC)C1c1ccccn1	-3	1	94*	2681	0
COc1ccc(N2CCN(CC(=O)Nc3ccc(C)cc3Br)CC2)cc1	-1	0	-5	3576	2
COc1cc(-c2[nH]nc3c2C(c2ccoc2)C(C#N)=C(N)O3)cc(OC)c1OC (stereo not drawn)	-5	-11	-2	2760	0
O=C1NC(C2CC3C=CC2C3)Nc2ccccc21 (stereo not drawn)	1	1	4	3708	-1
SMILES	Anthrax LF inh2	BoNT F protease	MazF activator	Autofluor counter	BoNT A protease
COc1cccc(-c2nc(CS(=O)CC(=O)NCCCOC(C)C)c(C)o2)c1 (stereo not drawn)	-1	5	5	21012*	2
COc1cc(NC(=O)C2(C)CCN2C(C)C)cc(OC)c1OC (stereo not drawn)	3	4	.	3747	0
CCOC(=O)C1=CCN(S(=O)(=O)c2ccc(Cl)cc2)C1c1cccc(C)c1 (stereo not drawn)	4	0	.	5876	0
COc1ccc(NC(=O)C2=C(C)NC(=O)NC2c2cccc(OC)c2OC)c(OC)c1 (stereo not drawn)	3	0	-8	20365*	?
COc1ccc(/C=N/N2CCN(c3ccccc3OC)CC2)cc1OC	-5	-1	-1	16494*	?
O=C(NC(Cc1ccc(F)cc1)C(=O)O)c1ccccc1 (stereo not drawn)	-1	-20	2	5042	0
O=C(Nc1cccc(OC(F)(F)F)c1)C1Cc2c(-c3ccc4c(c3)OCO4)ccnc2O1 (stereo not drawn)	-3	2	.	3677	0
COc1ccc(C(=O)N2CCC2(C)C(=O)NC(C)C)cc1 (stereo not drawn)	-3	-10	.	3762	0
Cc1nc2ccccc2c2oc(C(=O)N3CC(C)CC(C)C3)cc12 (stereo not drawn)	-1	-5	-6	5918	0
Cc1ccc(NC(=O)C(c2ccccc2)N2CCN(CC(=O)N3CCOCC3)CC2)cc1Cl (stereo not drawn)	-4	-5	3	5169	4
CC(=O)c1nnn(-c2nc(N3CCCC3)nc(N(c3ccccc3)c3ccccc3)n2)c1C	-2	-6	-2	23099*	-2
CC(=O)c1ccc(N2CCN(C(=O)c3ccc4c(=O)n(-c5ccccc5)c(=O)[nH]c4c3)CC2)cc1	-1	1	7	22374*	2
CC(=O)NCCc1nc2cc(NS(=O)(=O)c3ccc(Cl)cc3)ccc2n1C	10	-9	4	3210	0
CCOc1cc(-c2nc3ccccn3c2NCC2CCCO2)ccc1O (stereo not drawn)	3	-9	3	22229*	-9
Cc1ccc(NC(=O)CSCC(=O)N(C)CC(=O)Nc2ccccc2C(F)(F)F)cc1	-2	10	3	6020	2
Cc1cccc(NC(=O)Cn2c(=O)n(CCC(=O)NC3CCCC3)c(=O)c3ccccc32)c1	-7	-3	84*	7057	-1
C[C@H](CO)N1C[C@H](C)[C@H](CN(C)S(=O)(=O)c2ccc(F)cc2)OCc2cnnn2CCCC1=O	-2	-2	7	3635	0
CN(C)CCN1CCN(C2CN(Cc3ccc([N+](=O)[O-])cc3)S(=O)(=O)C2)CC1 (stereo not drawn)	-2	-5	.	5825	0
Cn1c(CNC(=O)c2ccco2)nnc1SCC(=O)Nc1ccc(Br)cc1F	0	-16	4	2580	-1
Cc1ccc(-n2[nH]c(=O)c(-c3ccccn3)c2C)cc1	-2	-5	16	4587	0
CCOc1ccccc1C(=O)OCC(=O)Nc1ncc(C(F)(F)F)cc1Cl	0	-6	-4	21522*	-6
COc1cc2c(C#N)c(N3CCc4ccccc4C3)nc(N)c2c(N)n1	0	-7	62*	3674	3
COC1C(OC(=O)c2ccc(C)[nH]2)C(O)C(Oc2ccc3c(O)c(NC(=O)c4ccc(O)c(CC=C(C)C)c4)c(=O)oc3c2Cl)OC1(C)C (stereo not drawn)	-4	-1	55*	4283	0
C[C@@H](c1ccccc1)N1C[C@H](COCc2ccccc2)Oc2cc(N3CC[C@H](N(C)C)C3)ccc2S1(=O)=O	-14	-12	.	5967	0
CCc1cc2c(=O)c(-c3nc4ccccc4n3C)c(COCC(=O)O)oc2cc1OC(=O)C(C)(C)C	0	-6	-2	17668*	-4
CCCCOC(=O)Nc1cccc(Cl)c1C	-3	-4	-6	21233*	-2
